AT treatment – qHTS Assay for Identifying a Potential Treatment of Ataxia-Telangiectasia | F2112 A-T fibroblasts, KAP-1 phosphorylation AlphaLISA; neocarzinostatin DNA damage 30 min before lysis | Potency, µM (series often up to 57.5 µM), for the others: at the top dose activation, most hits filed as activators | 320,000 compounds, 0.19% hits | AID 485349, 2010; further: potency means the concentration at half of the fitted maximal effect; % of control where 0% means no effect; nearly all actives have a fitted effect of over 45% in size
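hTERT-immortalized A-T patient fibroblasts (F2112), 500 cells/well in OPTI-MEM, 1% FBS, got compounds for 60 min, then NCS for 30 min at 37C. Lysates were then assayed for phospho-KAP-1 by AlphaLISA (anti-pKAP1 donor, anti-KAP1 acceptor beads), 6 hr at 25C.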
TCR act – Activators of T cell receptors: qHTS campaign | Potency, µM (highest dose often 9.22 µM), inactives show top-dose activation of IL-2 secretion, most hits filed as activators | AID 504894, 2011 | primary human leukocytes, anti-CD3, IL-2 HTRF, 48 h | 330,000 tested, under 10 active; further: % of control where 0% means no effect
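Compounds are tested in HTS on primary human leukocytes co-incubated with a-CD3 beads for 48 hr. IL-2 output is measured by time-resolved FRET.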
Nrf2 block – Nrf2 qHTS screen for inhibitors. 360,000 compounds, 2.1% hits. Potency, µM (titrated, usually from 46 µM), for inactives: top-dose activity change, negative = inhibition, usual class: inhibitors. A549 ARE-Fluc reporter, luciferase luminescence, 18-24 h; further: potency means the concentration at half of the fitted maximal effect; on the % scale 0 is the no-effect control and ±100 the full control effect; nearly all actives have a fitted effect of over 60% in size
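Reporter: ARE-Fluc in A549. Exposure: 18-24 h, 37 °C, 5% CO2, 5% FBS OPTI-MEM. Readouts: fluorescent cytotoxicity (CellTiter-Fluor), then luminescent Nrf2 signal after BugLite.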
A549 viability – Nrf2 qHTS screen for inhibitors: counterscreen for cytotoxicity; Potency, µM (doses to about 46 µM), without a hit: at the top dose activity change, negative = cytotoxicity, hits mostly inhibitors; 390,000 compounds, 0.16% hits; A549 ARE-Fluc cells, CellTiter-Fluor viability, 18-24 h; AID 504648, 2011; further: potency means the concentration at half of the fitted maximal effect; on the % scale 0 is the no-effect control and ±100 the full control effect
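A549 ARE_Fluc cells in 5% FBS OPTI-MEM were exposed to compounds in concentration-response for 18-24 h at 37 deg C. Viability was read by CellTiter-Fluor fluorescence (Ex 405/Em 525) after 30 min, before the luciferase read.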
CCT modulator – High-Throughput Screening for Modulators of Cytosolic Chaperonin Activity; 360,000 compounds, 0.3% hits; purified chaperonin ATPase assay, HTRF ADP detection, 30 min; activity change, % (concentration not given with the values), hits read low; in the data active means activity change below about -30%; further: on the % scale 0 is the no-effect control and ±100 the full control effect
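We incubate TRiC, 40 or 20 nM final, with library compounds at 76 uM and 10 uM ATP for 30 min at 37 °C. ADP formed is detected with Transcreener HTRF reagents after 30 min at room temperature.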
Nrf2 activator – qHTS of Nrf2 Activators; AREc32 ARE-luciferase reporter (MCF7-derived line), luminescence, 24 h; Potency, µM (series often up to 46.1 µM), without a hit: top-dose activation, usual class: activators; 410,000 compounds, 0.31% hits; further: potency means the concentration at half of the fitted maximal effect; % of control where 0% means no effect; nearly all actives have a fitted effect of over 65% in size
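Each well held 1000 AREc32 cells, which were incubated with compound for 24 hr at 37 deg C after overnight attachment, and ARE reporter activity was quantified by firefly luciferase luminescence.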
* hit, by the source's call; [ ] = dose if it differs, or a comment. Rows were chosen to be rich in hits. Some 2.6% of all compounds tested hit in one or more screens of this group. Unless noted, the call rests on the fitted dose curve; in most records, active means well fitted curve in the direction sought with a large enough effect; inconclusive means small, poorly fitted or top-dose-only effect, or another doubt; inactive means no such curve, though single readings can be large; an effect the other way counts as inactive or inconclusive.

Results for Cc1cccc(C)c1NS(=O)(=O)c1c(C)[nH]c(=O)[nH]c1=O ?
AT treatment: -1.8%; TCR act: 0.5%; Nrf2 block: 4.9%; A549 viability: -3.0%; CCT modulator: -36.8*; Nrf2 activator: 0.2%

How did C[C@@H]1C[C@@H]2OC(=O)[C@]3(C)[C@H]2[C@@H](OC3(C)O)[C@]2(C)C(=O)C=C[C@H]12 (stereo not given in full) do in these assays?
AT treatment: 39.8µM*; TCR act: 0.1%; Nrf2 block: -19.3%; A549 viability: -3.0%; CCT modulator: -4.6; Nrf2 activator: 14.1µM*

How did O=C(CC1C(=O)NCCN1CC1CCCCC1)NCc1ccccc1Cl (stereo not given) do in these assays?
AT treatment: 6.1%; TCR act: -1.5%; Nrf2 block: 0.3%; A549 viability: -0.9%; CCT modulator: -0.1; Nrf2 activator: 0.3%

What do the screens show for `COC(=O)N1CCCc2cc(S(=O)(=O)NCc3ccccc3)ccc21`?
Nrf2 block: 23.1µM*; A549 viability: -8.5%; Nrf2 activator: 2.9%

How did C=C[C@@]1(C)CCC(/C(C)=C/C=C/C(C)(C)O)C[C@@H]1C(=C)C (stereo not given in full) do in these assays?
AT treatment: 19.8%; TCR act: 2.9%; Nrf2 block: 17.9%; A549 viability: -2.8%; CCT modulator: 0.8; Nrf2 activator: 6.7%

How did CCn1c2ccccc2c2cc(NC(=O)c3ccco3)ccc21 do in these assays?
AT treatment: 8.8%; TCR act: -1.0%; Nrf2 block: 20.6µM*; A549 viability: -18.3%; CCT modulator: 0.5; Nrf2 activator: 1.7%

What do the screens show for `CCOC(=O)c1c(C)[nH]c(C(=O)OCC(=O)NC(C)(C)C)c1C`?
AT treatment: 0.7%; TCR act: 4.0%; Nrf2 block: 18.4µM*; A549 viability: -9.9%; CCT modulator: 1.9; Nrf2 activator: 3.1%

What do the screens show for `CC(C(=O)O)c1ccc(-c2ccccc2)c(F)c1` (stereo not given)?
AT treatment: 6.3%; TCR act: 4.8%; Nrf2 block: -11.3%; A549 viability: -6.4%; CCT modulator: -1.8; Nrf2 activator: -1.1%

How did Cc1cc(N/N=C/c2cccc([N+](=O)[O-])c2)nc(-n2nc(C)cc2C)n1 do in these assays?
AT treatment: -2.7%; TCR act: -4.1%; Nrf2 block: -24.2%; A549 viability: -10.5%; CCT modulator: -1.6; Nrf2 activator: -0.1%

How did COc1ccc(CC(=O)N2CCN(S(=O)(=O)c3cc(Cl)ccc3Cl)CC2)cc1 do in these assays?
AT treatment: -1.4%; TCR act: 1.6%; Nrf2 block: 3.6%; A549 viability: 5.7%; CCT modulator: 1.6; Nrf2 activator: -0.5%

How did Cc1ccc(NC(=O)C(=O)c2c(-c3ccccc3)cc3ccccn23)cc1S(=O)(=O)N1CCOCC1 do in these assays?
AT treatment: -6.1%; TCR act: 4.9%; Nrf2 block: inconclusive; A549 viability: inconclusive; CCT modulator: 0.8; Nrf2 activator: 0.3%

How did CCOc1cc(C(=O)Nc2ccc3nc(Nc4cccc(Cl)c4)cc(C)c3c2)cc(OCC)c1OCC do in these assays?
Nrf2 block: -5.1%; A549 viability: -18.0%; Nrf2 activator: -1.0%

How did Cc1cc(Nc2cccc(C(F)(F)F)c2)nc2ccc(NC(=O)c3cncc(Br)c3)cc12 do in these assays?
Nrf2 block: 20.6µM*; A549 viability: -21.4%; Nrf2 activator: 4.2%

How did O=C(Nc1ccc([N+](=O)[O-])cc1Cl)c1ccccc1O do in these assays?
Nrf2 block: 23.1µM*; A549 viability: inconclusive

How did CC(=O)c1c(C)[nH]c(C(=O)CSc2nnc(-c3ccccc3)o2)c1C do in these assays?
AT treatment: -0.5%; TCR act: 2.0%; Nrf2 block: 20.6µM*; A549 viability: -13.6%; CCT modulator: -1.8; Nrf2 activator: 0.5%

How did CCc1cc2c(=O)n(Cc3ccco3)c(SCC(=O)NCC3CCCO3)nc2s1 (stereo not given) do in these assays?
AT treatment: 3.4%; TCR act: 1.5%; Nrf2 block: inconclusive; A549 viability: -14.0%; CCT modulator: 1.0; Nrf2 activator: 3.6%

What do the screens show for `Cc1ccc(-c2nc3n(n2)Cc2ccccc2-3)cc1`?
AT treatment: 4.6%; TCR act: 1.5%[46.1 µM]; Nrf2 block: inconclusive; A549 viability: 0.4%; CCT modulator: -0.9; Nrf2 activator: -1.1%

What do the screens show for `CC(=O)N(c1ccc(Cl)cc1)C1SC(=O)N(c2ccc(C)cc2)C1=O` (stereo not given)?
Nrf2 block: 13.0%; A549 viability: 3.0%

What do the screens show for `C=CCn1c(COc2cccc(C)c2C)nnc1SCC(=O)N1CCN(c2ccccc2)CC1`?
AT treatment: -3.6%; TCR act: 2.6%[46.1 µM]; Nrf2 block: 16.4µM*; A549 viability: inconclusive; CCT modulator: 2.6; Nrf2 activator: 1.2%

What do the screens show for `Cc1ccc(Nc2c(-c3cccs3)nc3nc(C)cc(C)n23)cc1`?
Nrf2 block: inconclusive; A549 viability: -2.7%; Nrf2 activator: 7.8%

What do the screens show for `O=[N+]([O-])c1cc(CN2CCN(c3ccccc3)CC2)c(O)c2ncccc12`?
AT treatment: -1.1%; TCR act: 4.6%; Nrf2 block: 2.59µM*; A549 viability: inconclusive; CCT modulator: 2.8; Nrf2 activator: -1.2%[9.22 µM]

Results for COc1cccc(CNC(=O)CN2C(=O)N(c3ccc(C)cc3C)S(=O)(=O)c3ccccc32)c1OC ?
A549 viability: -18.5%; Nrf2 activator: 3.5%

How did O=C(c1ccc2c(c1)N(Cc1ccc(F)cc1)CCS2)N1CCN(c2ccccc2)CC1 do in these assays?
Nrf2 block: 20.6µM*; A549 viability: inconclusive; Nrf2 activator: 0.6%

What do the screens show for `CCc1ccc(OCC(=O)NNC(=S)NC(=O)C2CCCCC2)c(Br)c1`?
AT treatment: 11.3%; TCR act: -1.7%; Nrf2 block: 2.3%; A549 viability: -1.6%; CCT modulator: 0.5; Nrf2 activator: 3.0%

What do the screens show for `Cc1nc2cc(NC(=O)c3ccc(N4C(=O)CCC4=O)cc3)ccc2s1`?
AT treatment: -0.1%; TCR act: 1.6%; Nrf2 block: -24.4%; A549 viability: 0.1%; CCT modulator: -75.8*; Nrf2 activator: 0.1%

From PubChem
